HCV inhibitor: qHTS Assay for Inhibitors of Hepatitis C Virus (HCV); Huh7.5.1 HCVcc-Cre infection, luciferase reporter, 44 h; Potency, µM (top dose mostly 41.8 µM), without a hit: at the top dose activity change, negative = inhibition, actives largely listed as inhibitors; 340,000 tested, 3.4% active; note: potency is the fitted concentration of half-maximal effect; % is set by controls: 0 for no effect and ±100 for the full control effect
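A cell-based infection assay in which seeded cells (1,000 per well) receive test compound after 4 h, are inoculated with HCVcc-Cre at approximately 0.5 moi, and are incubated 44 h before luminescence detection.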
Pf growth 96h: Primary qHTS for delayed death inhibitors of the malarial parasite plastid, 96 hour incubation | 320,000 tested, 6.9% active | P. falciparum luciferase reporter growth, 96 h | AID 504834, 2011 | Potency, µM (series often up to 28.7 µM), for inactives: top-dose activity change, negative = inhibition, most hits filed as inhibitors; note: potency is the fitted concentration of half-maximal effect; % is set by controls: 0 for no effect and ±100 for the full control effect
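Luminescence readout: decreased luciferase signal marks inhibited growth of reporter-expressing P. falciparum in infected red cells (2% hematocrit, 0.05% parasitemia final), exposed to compound two generations (96 h, 37 C, 5% CO2).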
HCMV antiviral: qHTS Assay for inhibitors of the human cytomegalovirus (HCMV); HFF cells, HCMV-luciferase reporter, 72 h; active compounds read low; activity change, negative = inhibition, % at 57.5 µM; 410,000 tested, 4.5% active; AID 1259415, 2018; in the data active = activity change below about -60%; inconclusive = no clear call, values can overlap the other calls; inactive = above about -39%; note: % is set by controls: 0 for no effect and ±100 for the full control effect
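Inhibition of viral replication was scored as loss of reporter luminescence in HFFs infected with HCMV-luciferase (MOI 1 PFU/cell) for 72 h; compounds tested at 2 doses, normalized to buffer and Salinomycin controls.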
Pf growth 48h: Primary qHTS for delayed death inhibitors of the malarial parasite plastid, 48 hour incubation | 310,000 tested, 5.9% active | Potency, µM (highest dose often 28.7 µM), inactives show top-dose activity change, negative = inhibition, usual class: inhibitors | P. falciparum luciferase growth in erythrocytes, 48 h; note: potency is the fitted concentration of half-maximal effect; % is set by controls: 0 for no effect and ±100 for the full control effect
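Compounds are pin-transferred into medium, infected erythrocytes (2% hematocrit, 0.1% parasitemia final) are added, and plates sit one parasite generation at 37 C in 5% CO2. Detection reagent is then added and luminescence measured.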
CHX counter: Cycloheximide Counterscreen for Small Molecule Inhibitors of Shiga Toxin; cell reporter, cycloheximide protein synthesis inhibition counterscreen; max response, %; 300,000 tested, 12% active; in the data active = max response mostly above about 13%, no sharp cut-off; inactive = mostly below about 14%; note: read at 38.3 µM for the half of the compounds with a filed dose; 0% is about no effect
Shiga toxin inh: A qHTS for Small Molecule Inhibitors of Shiga Toxin. AID 2315, 2010. inhibition, % at 38.7 µM. Vero cells, Shiga toxin protein synthesis inhibition reporter. 290,000 tested, 9.2% active; in the data active = inhibition mostly above about 28%, no sharp cut-off; inactive = mostly below about 43%; note: 0% is about no effect
* hit, by the source's call; ? = inconclusive; . = no result shown; [ ] = another dose, or the depositor's remark. Rows were chosen to be rich in hits. Some 21% of all compounds tested hit in one or more screens of this group. Unless noted, calls come from the whole dose curve; as a rule, active = well fitted inhibition curve with a large enough effect; inconclusive = small, poorly fitted or top-dose-only effect, or another doubt; inactive = no such curve, though single readings can be large or run the other way.

SMILES	HCV inhibitor	Pf growth 96h	HCMV antiviral	Pf growth 48h	CHX counter	Shiga toxin inh
O=C(O)c1ccc(C[n+]2c(-c3ccccc3)csc2Nc2ccccc2)cc1	12.5%	19.0%	1.3	13.6%	-1.5	-5.7
CS(=O)(=O)N1CCCC(C(=O)N2CCN(c3cccc(Cl)c3)CC2)C1 (stereo unspecified)	18.4%	8.8%	-38.1	-3.3%	2.6	16.5
CN(C)S(=O)(=O)c1cccc(N=C2SCCN2Cc2ccccc2)c1	10µM*	?	-6.1	?	10.3	12.8
O=C(CCC(=O)Nc1ccccc1)N/N=C/c1ccc2c(c1)OCO2	8.9%	-22.6%	.	5.2%	40.0*	71.1*
Cc1noc(C)c1S(=O)(=O)N(C)C[C@H]1Oc2c(NC(=O)NC(C)C)cccc2C(=O)N([C@H](C)CO)C[C@@H]1C	-1.1%	.	21.4	.	.	.
CCc1cccc(C)c1NC(=O)Cn1nc(C)c2nn(-c3ccc(Cl)cc3)c(C)c2c1=O	.	.	-61.6*	.	.	.
CCOC(=O)c1cnc2ccc(OC)cc2c1NCCc1ccc(OC)c(OC)c1	5.01µM*	?	?	2.62µM*	-2.5	-14.3
Fc1cccc(Cl)c1C1Nc2cccc3cccc(c23)N1	-13.9%	-2.1%	-33.3	?	24.0*	33.8
COc1cc(CCCN2CCNC[C@@H]2Cc2ccc(O)cc2)cc(OC)c1OC	49.4%	6.6%	53.4	?	.	.
Cc1nn(-c2c(Cl)cc(Cl)cc2Cl)c(=O)c2ccccc12	?	13.1µM*	-39.4	.	6.2	8.7
Cc1c(C(=O)Nc2ccccn2)oc2ccccc12	-10.6%	-27.4%	127.6	160.6%	46.7*	109.1*
Cc1cccc2cc(CN(Cc3cccs3)C3(c4nnnn4C4CCCC4)CCCC3)c(=O)[nH]c12	15.2%	77.9%	-69.8*	12.1%	0.5	40.7
O=C(/C=C/c1ccccc1)Nc1cccc(C(=O)NCCc2ccccc2)c1	?	.	-27.7	.	.	.
Cc1ccc2c(c1)c1nc3ccccc3nc1n2C	11.2µM*	2.2%	240.9	0.0%	19.0*	21.8
O=c1[nH]c(=O)n([C@H]2C[C@H](O)[C@@H](CO)O2)cc1F	?	?	-66.8*	?	-1.8	17.7
Nc1cc(=O)[nH]c(SCC(=O)c2ccc(O)cc2O)n1	17.2%	46.5%	15.7	40.1%	-2.8	-13.6
COc1ccc(C(=O)Nc2nc3ccccc3s2)cc1	?	0.0%	-38.7	169.3%	8.0	22.0
CCCCc1nc(NCc2ccccc2)c(C#N)c2c1COC(C)(C)C2	0.4%	.	11.6	-16.3%	1.8	-20.4
Cc1cc(C(=O)COC(=O)c2ccc[nH]c2=O)c(C)n1-c1ccc(F)cc1	-6.5%	96.8%	28.3	126.3%	39.4*	75.9*
Cc1cccc2cc(CN(Cc3cccs3)S(=O)(=O)c3ccc4c(c3)OCCO4)c(=O)[nH]c12	?	?	-83.9*	-5.3%	-2.4	-7.5
COc1ccc(C(=O)CCc2nc3ccccc3s2)cc1	3.5%	?	-6.3	36.1%	49.6*	41.1*
C[C@@H]1CN([C@@H](C)CO)C(=O)CCCn2cc(nn2)CO[C@H]1CN(C)C(=O)Nc1ccccc1	.	.	8.0	.	.	.
COc1cccc2sc(N(CCN(C)C)C(=O)c3ccc4c(c3)CCCC4)nc12	?	?	?	10.4µM*	-0.9	27.9
Cc1c(C(=O)Nc2ccc(N3CCOCC3)cc2)oc2ccccc12	-27.7%	7.9%	65.3	54.6%	39.6*	96.6*
CN1CCc2c(C#N)c(N3CCCCC3)nc(NCc3ccccc3)c2C1	?	2.33µM*	45.7	?	-4.5	-15.3
SMILES	HCV inhibitor	Pf growth 96h	HCMV antiviral	Pf growth 48h	CHX counter	Shiga toxin inh
CCOC(=O)c1sc(=NC(=O)c2cccc(C)c2)n(C)c1C	-5.8%	194.9%	215.2	321.8%	24.4*	122.9*
COC(=O)C(CC(C)C)NC(=O)C(N)Cc1ccccc1 (stereo unspecified)	22.5%	174.3%	54.5	14.6%	2.0	-5.6
Cc1ccc(S(=O)(=O)NC(=O)COc2cc(C)ccc2C(C)C)cc1	13.0%	176.9%	1.8	0.1%	2.4	0.4
O=C(Nc1ccc(F)c(F)c1)c1ccc(-n2cncn2)c([N+](=O)[O-])c1	22.4µM*	?	-18.3	?	.	.
CCCC(CCC)C(=O)OC1C[C@H]2CC[C@@H](C1)[N+]2(C)C (stereo partly specified)	-2.5%[8.37 µM]	4.26µM*	14.6	12µM*	-3.7	-17.5
COc1ccc2cc(C(c3nnnn3Cc3ccccc3)N3CCCCCC3)c(=O)[nH]c2c1 (stereo unspecified)	?	?	-29.1	?	-2.2	26.2
N=c1ccn(Cc2cccc(F)c2)cc1	3.16µM*	1.7%	?	2.33µM*	-3.6	-4.2
O=C(Nc1ccsc1C(=O)NC1CC1)c1ccccc1	?	0.2%	-28.3	-5.6%	9.2	-2.6
COc1cc(C(=O)N2CCN(Cc3ccc4c(c3)OCO4)CC2)cc(OC)c1OC	-4.4%	?	-32.0	?	-1.0	-10.1
C[C@]12CCCC3=CC(=O)C=CC31OCC2 (stereo partly specified)	.	.	-0.4	.	.	.
Cc1cc(OC(=O)c2ccc(S(=O)(=O)N3CCOCC3)cc2)c([N+](=O)[O-])c(=O)[nH]1	-0.4%	?	-35.2	2.4%	2.6	11.3
Cc1ccc(C(=O)NCc2ccc3c(c2)OCO3)c(C)c1	-8.7%	?	58.5	12.9%	10.8	16.9
CCN(CC)c1ccc(Nc2cc3n(c(=O)n2)CCc2cc(OC)c(OC)cc2-3)cc1	?	10.4µM*	28.2	?	10.2	2.9
Cc1ccc2c(c1)C(c1ccncc1)=NNC(c1ccc(C(C)C)cc1)=N2	.	?	.	?	6.8	32.0*
CCCCN1C(C(=O)c2ccccc2)=C(OC(=O)CC)c2ccccc2S1(=O)=O	.	.	-107.3*	.	.	.
Cc1nc(N2CCN(Cc3ccccc3)CC2)nc2c1CCC2	?	1.0%	?	?	-2.5	-7.4
O=C(NCc1ccccc1CN1CCCCC1)c1ccc(Cl)cc1N1CCCC1=O	11.1%	?	-5.9	?	.	.
O=c1cc(-c2ccccc2)[nH]n1-c1nc2ccccc2[nH]1	?	-1.5%	-83.5*	?	5.1	21.1
COc1cccc(/C=C(/C(=O)OCC(=O)NC2CCCCCCC2)c2ccccc2)c1	11.2µM*	0.0%	?	-1.9%	0.9	-12.5
CC(=O)O[C@H]1[C@@H](O)[C@H](O)[C@H](Oc2c(O)c(C)c3c4c2[C@@H](C)CC[C@@H]4[C@@H](C)C[C@H]3C=C(C)C)O[C@H]1C	?	.	-96.9*	.	.	.

Compound activity as filed in PubChem.
